Test results: the supplement of paper PMC11417369
± gives the standard deviation of the averaged measurements. The full ranking holds about 25,000 sequences; the median of “ln(normalized median fluorescence intensity)” is about 8.9, and the highest 2% start at about 10. What follows is part of a selection rich in the highest values, with near analogues and random picks from the rest.

tested on: PfAP2-LT AP2 domain (GST-tagged); test: gcPBM binding intensity (ln(normalized median fluorescence intensity)); higher = stronger DNA binding
Summary of the method: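 GST-tagged P. falciparum DNA-binding domains produced in E. coli were incubated for 1 h on an Agilent 4 × 180k array of primer-extended double-stranded 36-bp intergenic genomic probes with negative controls. Binding intensity is the highest Masliner-normalised natural-log median intensity across replicate spots of either probe orientation, with bound protein detected by Alexa488 anti-GST antibody at 488 nm.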

| Sequence | gcPBM binding intensity (ln) |
| --- | --- |
| AAAAAAAACAAACACACACACAAATATTTATATATT [CACACA_site436] | 9.63 ± 0.22 |
| CGTACATAATTTTAATCACACACAAACAAACACATA [CACACA_site7947] | 9.42 ± 0.34 |
| AAGCATACATCAAGCACACACACACCCACACCCACA [CACACA_site372] | 10.3 ± 0.42 |
| TATTAAAGATACTCGGTATAAATAAATTTTAATGTG [XGTACX_negctrl_site239] | 8.54 ± 0.52 |
| TGTCTTATTTATATTACACACTATATGAAAAAATAT [CACACA_site6807] | 8.6 ± 0.38 |
| AAAAAAAAAAAAAACACACACATATAAATATAAATA [CACACA_site6972] | 9.37 ± 0.45 |
| TACACAAGCAGACACACACACATATATATATATATA [CACACA_site1270] | 10.42 ± 0.071 |
| CAAAATAATATATATACACACACACCGATATATATA [CACACA_site8082] | 9.81 ± 0.18 |
| TATTTGTAAATCGATACACACATATAGATTAATATA [CACACA_site6237] | 8.88 ± 0.35 |
| TATATATAAAAACACACACACACACCCTATAATTAT [CACACA_site4063] | 10.18 ± 0.042 |
| TGAGGTAACTAAATATGTACGTAACGAAGATACATA [XGTACX_site8231] | 8.96 ± 0.5 |
| TCAAAGCACACATACACACACATATAGATTTATATA [CACACA_site6272] | 9.73 ± 0.16 |
| TTGTTTCCGATGAAAGAAAGGAAATTATAATATATC [GTGCAC_negctrl_site516] | 8.43 ± 0.44 |
| ATACTAAAAAGTATCTGTACTTATTTTAAAAATAAA [XGTACX_site4116] | 8.19 ± 0.53 |
| GTGTATTTATGTTATACACACAAAAATATTTTGTAT [CACACA_site4305] | 9.01 ± 0.33 |
| AAAATTATTTTTATGTGTACTTATTTATTATTTATA [XGTACX_site6665] | 8.79 ± 0.46 |
| ATATAACATAGACACACACACATATAAATATATTAT [CACACA_site7865] | 9.67 ± 0.14 |
| TATTGTAAGAAAGGCACACAGATAAAATTATTATAT [CACACA_site2921] | 8.83 ± 0.51 |
| CACAGATATATACATACACACATATATACACATATA [CACACA_site6323] | 9.39 ± 0.32 |
| CAAACCCACGGACACACACACACAAAAATGATTAAA [CACACA_site5365] | 9.71 ± 0.38 |
| ATTTTAGAATAAATTTTTTACATTAAAAAACTATTT [CACACA_negctrl_site1414] | 8.21 ± 0.54 |
| CACACTAAAAGACACACACACACACGCATATAAATA [CACACA_site7874] | 10.3 ± 0.4 |
| TACATATATATATACACACATACATATATATACGCA [CACACA_site792] | 9.11 ± 0.28 |
| ACATATAATAAAAAATGTACACACATAAGAAAATTT [XGTACX_site6153] | 9.16 ± 0.38 |
| CACACCACCAACAAAAGTACATACATATATATATAT [XGTACX_site5781] | 9.65 ± 0.14 |
| AAAAAAAAAAAACACACACACACATAAATATATATA [CACACA_site149] | 10.1 ± 0.18 |

| Sequence | gcPBM binding intensity (ln) |
| --- | --- |
| GTGGAAAAAAATAATTGTACACAATAATAAATATAT [XGTACX_site2414] | 8.87 ± 0.45 |
| AATTTTTTTTTTTTTTTTTTTTATATATGTGTGTGT [XGTACX_negctrl_site129] | 9.32 ± 0.42 |
| TGAAAAAAGAAAAATACACACATATAATATAATATA [CACACA_site2255] | 9.02 ± 0.49 |
| AAAACAGACAAACACACACACACATATATATATATA [CACACA_site3393] | 10.37 ± 0.071 |
| ATATTAAACAAACACACACACATATATATATATATA [CACACA_site3383] | 10.2 ± 0.35 |
| TTTTTTTAAAAAAAGGGTACATATATATATTTTTCT [XGTACX_site1066] | 8.43 ± 0.49 |
| ATTTTCTATATCTTTCAACACACAAATTTTTTTTTC [CACACA_site7918] | 8.85 ± 0.45 |
| TTTTATAGAGTGTATACATGCAATACCACATAAAAT [TGCATGCA_site476] | 8.79 ± 0.43 |
| GAAACGATTTAATACACACACGTATTATAGATATAT [CACACA_site6666] | 9.25 ± 0.34 |
| GGCTAAAAGTTGCACACACACAAAAAAAAAAAAAAA [CACACA_site7531] | 9.37 ± 0.51 |
| AGTATACATATATATACACACACATATATATATATA [CACACA_site7883] | 9.805 ± 0.064 |
| CATACATACAAACACACACACATATATATACATACA [CACACA_site852] | 10.1 ± 0.38 |
| ATATATATATATATATATATATATATATTTATATAT [GTGCAC_negctrl_site180] | 9.39 ± 0.042 |
| TATATATATATTATATGTACGTATGTATGTATATAT [XGTACX_site6451] | 8.88 ± 0.3 |
| AAATGGGCTTATTTATGTACTTAAATATATCTACCC [XGTACX_site3823] | 8.85 ± 0.61 |
| CATACACCCATACATACACACATACATACACCCATA [CACACA_site5124] | 9.56 ± 0.31 |
| TTGTAAGAAAAACACACACACACATATATATATATA [CACACA_site795] | 10.1 ± 0.014 |
| AGAAAGAAAGAATACACACACACATATATATATATC [CACACA_site3744] | 9.95 ± 0.3 |
| TTTATATTGATATATACACACATATACATCCTATTT [CACACA_site7442] | 9.11 ± 0.42 |
| ATTATAACACCTCCCCCCCTTTTTTTATGAAGACCA [CACACA_negctrl_site1043] | 10.1 ± 0.4 |
| TGAACACGCACAAATACACACAAAAAAAATAAATAA [CACACA_site6257] | 9.31 ± 0.49 |
| AAAAGGAATTATAGGAAATAAATATATACAAATATA [TGCATGCA_negctrl_site528] | 8.69 ± 0.58 |
| TTTAACGTTGAATATACACACATATATATATATATA [CACACA_site3698] | 9.55 ± 0.042 |
| TAATAAATAAATGACACACACACACCCAAAAAAAAA [CACACA_site2623] | 10.1 ± 0.41 |
| TTCTATTCAAATGCAAAATTATTAAATAAAAAATAA [GTGCAC_negctrl_site708] | 8.31 ± 0.43 |
| TAACTTTGAAAAGATGGTACACAATAATATATATAT [XGTACX_site8667] | 8.83 ± 0.35 |

| Sequence | gcPBM binding intensity (ln) |
| --- | --- |
| AGCACAGACGGACACACACACATATATATATATATA [CACACA_site4341] | 10.37 ± 0.085 |
| CAAAAATAACGAGTCAAACACACATATATATATATA [CACACA_site2038] | 9.86 ± 0.3 |
| TGTTTATTACTCAGGTGTACTCAATTTTTTTTTTTT [XGTACX_site3470] | 8.72 ± 0.47 |
| ATAATACATACATACATACACACATATATATATATT [CACACA_site3576] | 9.29 ± 0.38 |
| TCTCCTTGTTCCTTTTTTTTAAAAAAAAACATTAAA [CACACA_negctrl_site679] | 8.47 ± 0.52 |
| TATACATACTCACCCACACACAAAAAAAAAAAAAAA [CACACA_site862] | 9.28 ± 0.47 |
| AAAAAAAAAAAACACACACACATAGACCTCCAATAG [CACACA_site3562] | 9.77 ± 0.25 |
| ATACCTTCTTTTATGTTTAATTAATATACTTTTTAT [CACACA_negctrl_site1557] | 8.96 ± 0.55 |
| TACACCCACCCACATACACACACATACACATATATA [CACACA_site8503] | 10.1 ± 0.21 |
| AACACGCACAGACACACACACAAAAATGATTAAAAA [CACACA_site7195] | 9.71 ± 0.61 |
| TATAAAAATTAATATTGTACGTTTTATGAAAATAAA [XGTACX_site8237] | 8.21 ± 0.47 |
| ATAATGAAAAGGAACATACACACCCCATATAAATAT [CACACA_site3442] | 9.61 ± 0.12 |
| AAACTTGTAAGAAACACACACACACGCATATAAATA [CACACA_site6518] | 9.98 ± 0.099 |
| ATAAATAAAGGACACACACACACACTAGAAAAAAAA [CACACA_site5450] | 10.2 ± 0.3 |
| TATATGTTATATTGGACACACACAATAAACATTATG [CACACA_site8480] | 9.21 ± 0.38 |
| TTTTTTTTTTTAAGGTGTACAATAAAAATTTATGCA [XGTACX_site8860] | 8.23 ± 0.35 |
| ATTCATTATTCACCTTGTACACAAATGATTATCGTA [XGTACX_site455] | 8.93 ± 0.45 |
| AATATACAAATTACAAGTACAAATCAATATTATATG [XGTACX_site7521] | 8.9 ± 0.42 |
| TATAAAGGTGAAATTTGTACATAGTCATTTTTTAAT [XGTACX_site4811] | 8.52 ± 0.42 |
| CACAGATAAATTAACACACACACACCCATATATATA [CACACA_site3960] | 10.05 ± 0.071 |
| AATACATACAGACACACACACACATATATATATATA [CACACA_site3558] | 10.36 ± 0.014 |
| TAAATAAAAAGACACACACACATATTTATATTTATA [CACACA_site7135] | 9.7 ± 0.19 |
| TATAAAAAATAAAATACACACACATATATATATATA [CACACA_site8365] | 9.74 ± 0.28 |
| AATATTTTTATATATATACACACTTACATATATATA [CACACA_site3609] | 8.91 ± 0.4 |
| AAAAAAAAAAGACACACACACAAATACAAATACATA [CACACA_site6334] | 10 ± 0.28 |
| TAGAAGCAGAAACACACACACATACATACACATACA [CACACA_site1467] | 9.87 ± 0.35 |
